From PubChem BioAssay AID504332 (National Center for Advancing Translational Sciences (NCATS), 2011)
Hit rate of the full screen: of about 350,000 compounds, about 31,000 (8.9%) were called active. A call without a number means that no potency is given here. Inconclusive results (about 15%) are left out. For the sample, actives were picked, then their nearest neighbours and some compounds at random. Unmarked numbers belong to inactive results. The call rests on the fitted dose curve; in most records, active means well fitted inhibition curve with a large enough effect; inconclusive means small, poorly fitted or top-dose-only effect; inactive means no such curve, though single readings can be large or run the other way.

target: Histone-lysine N-methyltransferase EHMT2 (Homo sapiens) (UniProt Q96KQ7); test: qHTS Assay for Inhibitors of Histone Lysine Methyltransferase G9a; conditions: G9a H3K9 monomethylation, AlphaScreen, 2 h; series mostly up to 59 µM; further: nearly all actives have a fitted effect of over 75% in size
Method in brief: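 Quantitative HTS format: methyltransferase activity on a biotin-tagged H3K9 peptide is measured by AlphaScreen, using a rabbit anti-monomethyl-H3K9 antibody with streptavidin donor and anti-IgG acceptor beads. Final levels are 20 nM enzyme, 500 nM peptide, 20 uM SAM; 2 h RT.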
Potency means the concentration at half of the fitted maximal effect.

Sequence of Histone-lysine N-methyltransferase EHMT2 (Homo sapiens) (Q96KQ7 913-1193 limits assumed): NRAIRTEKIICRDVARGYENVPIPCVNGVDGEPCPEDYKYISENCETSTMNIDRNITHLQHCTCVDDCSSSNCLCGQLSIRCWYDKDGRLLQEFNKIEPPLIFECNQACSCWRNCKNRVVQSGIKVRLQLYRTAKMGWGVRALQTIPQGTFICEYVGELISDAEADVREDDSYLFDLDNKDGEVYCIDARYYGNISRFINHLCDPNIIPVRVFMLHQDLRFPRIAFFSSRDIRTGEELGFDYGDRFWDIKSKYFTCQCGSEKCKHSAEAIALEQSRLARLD

Row | SMILES | Potency | activity, negative = inhibition
1 | CCCCN(CCCNC(=O)c1cc(Nc2ccccc2OC)nc2ccccc12)c1ccccc1 | inactive | –
2 | COC(=O)c1ccc(NC(=O)CCc2c(C)nn(-c3ccc(N4CCCC4)nn3)c2C)cc1 | inactive | –
3 | O=C(OCC(=O)N1CCOCC1)c1ccc2ccccc2c1 | inactive | –
4 | CCOc1cc(-c2noc(CCCC(=O)NC3CCCCC3)n2)ccc1OC | inactive | –
5 | COc1ccc(-c2noc(-c3ccc(N4CCN(c5ccccc5)CC4)c([N+](=O)[O-])c3)n2)cc1OC | inactive | –
6 | Cc1ccc(C)c2[nH]c(=O)c(CCNC(=O)c3cccs3)cc12 | – | 2.66% [at 102 µM]
7 | CC1(C)CC(=O)c2ccc(O)cc2O1 | inactive | –
8 | Cc1ccc(OCCCC(=O)NC(C)c2ccccc2)c(C)c1 (stereo unspecified) | inactive | –
9 | O=C(Nc1ccc2ccccc2c1)/C(=C\c1ccc2c(c1)OCO2)NC(=O)c1ccco1 | inactive | –
10 | CC(C)c1ccc(NC(=O)Cn2c3ncccc3c(=O)n2-c2ccccc2)cc1 | inactive | –
11 | CCc1ccccc1S(=O)(=O)Cc1ccc(C(=O)NCCc2ccccc2)o1 | inactive | –
12 | CC1CCCN(C(=O)c2cc(-c3ccco3)nc3ccccc23)C1 (stereo unspecified) | – | -9.53% [at 2.33 µM]
13 | O=C(NCC(c1cccs1)N1CCOCC1)c1cc(Cl)ccc1[N+](=O)[O-] (stereo unspecified) | – | 3.96% [at 0.501 µM]
14 | CC(=NCc1ccco1)c1c(C(F)(F)F)[nH]n(-c2nc3ccccc3s2)c1=O | – | 1.72% [at 12.7 µM]
15 | COc1ccccc1C(=O)COC(=O)CSCC(=O)Nc1cc(C)on1 | inactive | –
16 | CCOC(=O)Cc1csc(NC(=O)Nc2ccccc2)n1 | inactive | –
17 | Cc1ccccc1C(=O)NC(=S)Nc1ccc(N2CCN(C(=O)c3ccccc3)CC2)cc1 | inactive | –
18 | O=C1Nc2ccccc2/C1=C/c1ccnc2ccccc12 | inactive | –
19 | Cc1c(-c2cccc(Cl)c2)nc2ccccc2c1C(=O)OCC(=O)N(C)C1CCS(=O)(=O)C1 (stereo unspecified) | inactive | –
20 | CCc1nn(CC(=O)NCC(C)c2ccccc2)c(=O)c2cc3occc3n12 (stereo unspecified) | inactive | –
21 | O=[N+]([O-])c1cc([N+](=O)[O-])c2cccnc2c1O | 31.6 µM (active) | –
22 | Fc1ccc(-c2nc(Nc3cccc(Cl)c3)nc3c2COc2ccccc2-3)cc1 | inactive | –
23 | CS(=O)(=O)c1ccc2nc(NC(=O)c3ccc(N4CCCC4=O)cc3)sc2c1 | inactive | –
24 | CCc1ccc(NC(=O)CN2CCSc3ccc(S(=O)(=O)N4CCCC4)cc32)cc1 | inactive | –
25 | CCCCN1C(=O)/C(=C/C=C2/C=Cc3ccccc3N2CC)SC1=S | inactive | –
26 | CC(OC(=O)c1ccc(-n2cnnn2)cc1)C(=O)NCc1ccccc1 (stereo unspecified) | inactive | –

Row | SMILES | Potency | activity, negative = inhibition
27 | COC(=O)c1ccc(C(=O)OC)c(NC(=S)N2CCN(c3ccc(F)cc3)CC2)c1 | 44.7 µM (active) | –
28 | NNc1nnc(NN)c2ccccc12 | 25.1 µM (active) | –
29 | CCc1ccccc1NC(=O)c1ccc(F)c(S(=O)(=O)NC2CCCCCC2)c1 | inactive | –
30 | Cc1ccc2nc(COc3cccc(NC(=O)c4cccc(Cl)c4)c3)cc(=O)n2c1 | inactive | –
31 | CCN(CC)S(=O)(=O)c1ccc(NC(=O)c2cnc(C)cn2)cc1 | – | 0.345% [at 0.501 µM]
32 | COc1ccc(OC)c(-n2c(=S)[nH]c3cc(C(=O)N4CCCCC4)ccc3c2=O)c1 | inactive | –
33 | O=C(COc1ccccc1F)Nc1ccc(C(=O)OCc2cc(=O)n3nc(C4CC4)sc3n2)cc1 | inactive | –
34 | CC(=O)Nc1ccc(S(=O)(=O)N2CCC(C(=O)N[C@@H](Cc3ccccc3)C(=O)O)CC2)cc1 | – | 13.7% [at 102 µM]
35 | CCS(=O)(=O)Nc1cc(C(=O)OC)ccc1C(=O)OC | 2.82 µM (active) | –
36 | COc1cccc(NC(=O)C2CCN(c3cc(C)nc4c(-c5ccc(Cl)cc5)c(C)nn34)CC2)c1 | inactive | –
37 | CCCCN(Cc1ccccc1)C(=O)C1CCN(Cc2sccc2C)CC1 | 14.1 µM (active) | –
38 | CCOC(=O)N1CCN(C(=O)CSc2nc(=O)n3cccc(C)c3n2)CC1 | inactive | –
39 | O=C(COc1ccccc1)Nc1cc2c3c(c1)CC(=O)N3CCC2 | inactive | –
40 | Cc1ccc(C)c2[nH]c(=O)c(CN(Cc3cccnc3)C(=S)NCc3ccco3)cc12 | 50.1 µM (active) | –
41 | Cc1cc(C)c(C(=O)CSc2nc(C)cc(=O)[nH]2)c(C)c1 | 31.6 µM (active) | –
42 | CCS(=O)(=O)N1CCc2cc(C(=O)NCc3ccc(OC)cc3)ccc21 | inactive | –
43 | COC(=O)c1cccc(C(=O)N2CCC(CCC(=O)NCc3ccc(F)cc3)CC2)c1 | inactive | –
44 | COc1cc(OC)cc(C(=O)NCC(=O)N2CCCCCCC2)c1 | – | 12.1% [at 12.7 µM]
45 | Nc1nc(Nc2ccccc2)nc(NCCO)c1[N+](=O)[O-] | inactive | –
46 | CC(C)Sc1ncnc2c1cnn2-c1ccccc1 | inactive | –
47 | COc1cccc(CNC(=O)COC(=O)CN2C(=O)NC3(CCCCC3C)C2=O)c1 (stereo unspecified) | – | 7.7% [at 12.7 µM]
48 | CSc1ncccc1C(=O)Nc1ccc(C)cn1 | – | 36.7% [at 102 µM]
49 | COc1ccc(-c2nnc3ccc(SCc4ccccc4)nn23)cc1 | 70.8 µM (active) | –
50 | CCOc1ccc(OCc2ccc(C(=O)Nc3cccc(C)n3)o2)cc1 | 44.7 µM (active) | –
51 | O=C(NC1CCN(Cc2ccccc2)CC1)c1ccc(Cn2c(=O)c3ccccc3n(Cc3cccc(F)c3)c2=O)cc1 | inactive | –
52 | c1ccc(-c2cc(-c3ccccc3)[nH]n2)cc1 | – | 26.9% [at 102 µM]

Row | SMILES | Potency | activity, negative = inhibition
53 | O=C(O)COc1nsnc1N1CCOCC1 | – | 20.7% [at 102 µM]
54 | CCn1cc(C(=O)Nc2cc(C)ccc2C)c(=O)c2ccc(C)nc21 | inactive | –
55 | Cc1nn(C)c(C)c1NS(=O)(=O)c1ccc(OC(F)(F)F)cc1 | – | -1.93% [at 102 µM]
56 | CN(C)/C=C1\C=C(c2ccccc2)OC1=O | 39.8 µM (active) | –
57 | CC(C)(C)c1ccc(S(=O)(=O)N2CCN(C(=O)c3cc(-c4ccc(Br)cc4)n[nH]3)CC2)cc1 | inactive | –
58 | Cc1n[nH]c(=O)nc1N/N=C/c1cccs1 | inactive | –
59 | CCOc1ccc(NC(=O)c2c(NC(=O)Cc3ccccc3)sc3c2CCCCC3)cc1 | 1.12 µM (active) | –
60 | CCC1C/C(=C/c2cccs2)C(=O)/C(=C/c2cccs2)C1 (stereo unspecified) | 39.8 µM (active) | –
61 | O=C(CSc1ncccn1)NCCc1ccccc1 | inactive | –
62 | Cc1ccc(/C=C/C(=O)Nc2ccc([N+](=O)[O-])c(NC(=O)/C=C/c3ccc(C)o3)c2)o1 | 22.4 µM (active) | –
63 | CCOc1ccc(N2C(=O)/C(=C/c3ccc(C)o3)N(C)C2=S)cc1 | 3.55 µM (active) | –
64 | CCc1ccc(S(=O)(=O)n2ccnc2)cc1 | inactive | –
65 | COc1ccc(NC(C)=O)cc1NC(=O)CN1CCN(c2ccc(F)cc2)CC1 | inactive | –
66 | Cc1ccc(NC(=O)CCCNC(=O)c2ccc(Cl)cc2)cc1S(=O)(=O)N1CCCCC1 | – | -49.7% [at 102 µM]
67 | Nc1c(N(CCCO)C(=O)C2CCCC2)c(=O)[nH]c(=O)n1Cc1ccccc1 | inactive | –
68 | Cc1sc2c(c1C)c(=O)n(-c1ccccc1)c(=O)n2CC(=O)NCC1CCCO1 (stereo unspecified) | inactive | –
69 | CCOC(=O)c1c(C)oc2nc(C)nc(Nc3ccc(CC)cc3)c12 | inactive | –
70 | Cc1ccc(-c2nnc(Nc3cccc(Br)c3)c3ccccc23)cc1S(=O)(=O)NCC1CCCO1 (stereo unspecified) | inactive | –
71 | Cc1nc2cc(C(F)(F)F)ccc2n1CCNc1nc(-c2cc(Cl)c(N)c(Cl)c2)cs1 | 39.8 µM (active) | –
72 | O=C(NCc1cn2ccsc2n1)Nc1ccc(Cl)cc1 | inactive | –
73 | COc1cccc(C(=O)CC(=O)C(=O)Nc2ccc([N+](=O)[O-])cc2C)c1 | inactive | –
74 | c1ccc2cc(OCCN3CCCC3)ccc2c1 | 12.6 µM (active) | –
75 | COc1ccc(-c2ccc3nnc(SCC(=O)Nc4ccc(NC(C)=O)cc4)n3n2)cc1 | inactive | –
76 | CC1(C)N=C(SCc2ccccc2Cl)c2ccccc2N1 | inactive | –
77 | COc1ccc2c(CC(=O)OCC(=O)NC(N)=O)coc2c1 | inactive | –
78 | COc1ccc(CCN2C(=O)N(c3cccc(OC)c3)C(=O)C2CC(=O)Nc2ccccc2)cc1 (stereo unspecified) | inactive | –

Row | SMILES | Potency | activity, negative = inhibition
79 | CCOc1ccc(NC(=O)C2CCCN(C(=O)Nc3ccccc3)C2)cc1 (stereo unspecified) | inactive | –
80 | COC(=O)c1c(NC(=O)COc2ccc(Cl)cc2Cl)sc2c1CC(C)(C)NC2(C)C | 31.6 µM (active) | –
81 | CC(C)C(=O)Nc1cccc(C(=O)Nc2ccc3c(c2)OCO3)c1 | inactive | –
82 | CCN(CC)CCOCCOc1ccc(Cl)c2ccccc12 | inactive | –
83 | Cc1ccc(C)c(NC(=O)Cn2ccn(-c3ccc(F)cc3)c(=O)c2=O)c1 | inactive | –
84 | CC(C)c1nnc(NC(=O)C2CC(=O)N(CCc3ccc(F)cc3)C2)s1 (stereo unspecified) | inactive | –
85 | CCC1(C)Cc2c(sc3nc(SC)[nH]c(=O)c23)CO1 (stereo unspecified) | 44.7 µM (active) | –
86 | COc1ccc(N=Cc2c(O)[nH]c3ccccc23)cc1OC | 50.1 µM (active) | –
87 | CCOC(=O)c1cccc(NC(=O)c2cc(CN3CCCC3)on2)c1 | inactive | –
88 | COc1cccc(C(=O)NNC(=O)c2cccc(F)c2)c1 | inactive | –
89 | O=C(Cc1ccc(-c2ccccc2)cc1)NC(c1ccccc1)c1ccccc1 | 7.08 µM (active) | –
90 | CCCOC(=O)C1=C(C)NC2=C(C(=O)C(C(=O)OC)C(C)C2)C1c1ccc(N(C)C)cc1 (stereo unspecified) | 44.7 µM (active) | –
91 | CCCC(=O)NC(=S)Nc1ccc(CN2CCOCC2)cc1 | inactive | –
92 | COCCCNC(=O)Cc1ccc(-n2c(C)nc3cccnc32)cc1 | inactive | –
93 | CC(=O)c1cccc(NC(=O)C2COc3ccccc3O2)c1 (stereo unspecified) | inactive | –
94 | O=C(NN1C(=O)C2C3C=CC(O3)C2C1=O)c1ccncc1 (stereo unspecified) | 44.7 µM (active) | –
95 | COC(=O)c1ccc(C(=O)NC2CC(C)(C)Cc3c2cnn3-c2ccc(F)cc2)nc1 (stereo unspecified) | inactive | –
96 | COc1ccccc1NC(=O)Cn1cnc2ccc(S(=O)(=O)N3CCC(C)CC3)cc2c1=O | inactive | –
97 | Cn1c(=O)c(C(=O)O)nn(-c2ccccc2)c1=O | inactive | –
98 | COc1ccc(OCCCn2c(C3CC(=O)N(c4ccc(F)cc4)C3)nc3ccccc32)cc1 (stereo unspecified) | inactive | –
99 | Cc1ccc(Cl)cc1NC(=O)Cc1ccc(-n2c(C)nc3cccnc32)cc1 | inactive | –
100 | CC1CCN(C(=O)CCNC(=O)c2ccccc2)CC1 | – | 8.2% [at 102 µM]
101 | Cc1cccc(N2CCN(C(=O)COCc3cc(-c4ccc5c(c4)OCO5)on3)CC2)c1C | inactive | –
